Data on 67 compounds can be found in PubChem BioAssay AID540276 (National Center for Advancing Translational Sciences (NCATS), 2011).

Out of some 300,000 compounds screened, about 5,400 (1.8%) were called active. A call without a number means that no potency is given here. Not shown: some 28% with an inconclusive outcome. Calls come from the whole dose curve; tested in HEK293 cells. Only a selection was taken, and actives are over-represented in it overall. Non-standard residues stand in square brackets, D forms with d. Residues, ends and D or L forms follow the SMILES beside them. ξ: configuration not given here. Ac5c = NC1(C(=O)O)CCCC1; ξS = NC(CO)C(=O)O
Potency is the fitted concentration of half-maximal effect.

The assay in a line: qHTS for inhibitors of binding or entry into cells for Marburg Virus. The settings on record: Marburg virus pseudotyped entry inhibition, cell reporter; series mostly up to 37.8 µM.
For `COc1ccc2oc(N)nc2c1`, the Potency entry is “inactive”.

Consider `COCCN(CCOC)C(=S)Nc1ccccc1Cl`, for which the Potency entry was “inactive”.

With `COc1cc([C@H]2[C@@H]3C(=O)N(c4ccc(F)cc4)C(=O)[C@H]3ON2c2ccccc2)ccc1O`, the Potency entry was “inactive”.

Regarding `c1ccc2c(c1)[I+]c1ccccc1-2`, the Potency is 0.282 µM (active).

For `Cc1cccc(Cn2c(SCCO)nc3c2c(=O)n(C)c(=O)n3C)c1`, the Potency result is “inactive”.

For the compound `O=C1C(=O)N(CCN2CCOCC2)[C@@H](c2ccccn2)/C1=C(/O)c1ccc(F)cc1`, the Potency entry is “inactive”.

For the compound `COc1ccc(Cl)cc1NC(=O)COC(=O)c1ccc(Br)o1`, the Potency result was “inactive”.

Regarding `Cc1ccc(C)c(NC(=O)c2cc(-c3cc(C)cc(C)c3O)n[nH]2)c1`, the Potency entry was “inactive”.

With `c1ccc(-c2ccccc2OCCN2CCCCC2)cc1`, the Potency was 14.6 µM (active).

Turning to `COC(=O)c1ccc(C(=O)NC2CC(C)(C)Cc3c2cnn3-c2ccc(F)cc2)nc1` (configuration not stated), the Potency entry is “inactive”.

For the compound `CCCCCCCCn1c2c(c(=N)c3c1CCC3)CCCC2`, the Potency was 5.01 µM (active).

Regarding `CCN(CC(=O)Nc1ccc(OC)cc1)C(=O)c1ccc(=O)n(Cc2ccccc2)n1`, the Potency result is “inactive”.

Regarding `COc1ccc(C(O)(C2CCCCC2)C(CN2CCCC2)c2ccccc2)cc1` (configuration not stated), the Potency was 8.91 µM (active).

As for `COCCCn1c(SCC(=O)Nc2ccccc2)nnc1-c1ccncc1`, the Potency entry is “inactive”.

As for `O=[N+]([O-])c1ccccc1/C=C/CN1CCCC(CO)C1` (configuration not stated), the Potency result was “inactive”.

In the case of `Cc1cc(C)nc(Nc2cc([N+](=O)[O-])ccc2C)n1`, the Potency entry is “inactive”.

As for `CCCOc1ccccc1C1CC(=O)Nc2cc3c(cc21)OCO3` (configuration not stated), the Potency is 6.31 µM (active).

In the case of `O=C(Nc1cccc(S(=O)(=O)NC2=NCCC2)c1)c1ccc(F)cc1F`, the Potency result was “inactive”.

Consider `O=C1CC(c2ccccc2)C(=O)N2C(=O)CC(c3ccccc3)C(=O)N12` (configuration not stated), for which the Potency result was “inactive”.

Consider `COc1ccc(Cl)cc1NS(=O)(=O)c1cccc(C(=O)NC2CCC(O)CC2)c1` (configuration not stated), for which the Potency result is “inactive”.

With `CC1CN(C(=S)SCC(=O)c2ccccc2)CC(C)O1` (configuration not stated), the Potency entry was “inactive”.

Turning to `Cn1c(=O)c2c(nc(NCCc3ccccc3)n2Cc2ccccc2)n(C)c1=O`, the Potency is 7.3 µM (active).

On to `COC(=O)C1=C(C)NC(=S)NC1c1ccc(OCC(=O)N2CC(C)OC(C)C2)c(OC)c1` (configuration not stated), for which the Potency entry is “inactive”.

`O=C(CCNS(=O)(=O)c1ccccc1)NCCCc1ccccc1`: the Potency result is “inactive”.

On to `NC(=O)Cn1cc(/C=N\NS(=O)(=O)c2ccccc2)c2ccccc21`, for which the Potency result was “inactive”.

In the case of `COC(=O)NC1(C(F)(F)F)NC(=O)N(C2CCCCC2)C1=O` (configuration not stated), the Potency result was “inactive”.

Turning to `O=C(Nc1ccccc1Cl)/C(Cl)=C(\Cl)S(=O)c1ccccc1` (configuration not stated), the Potency was 3.16 µM (active).

As to `CCOc1ccc(NC(=O)CN2CCN(CC(=O)Nc3ccc(OC)cc3)CC2)cc1`, the Potency entry was “inactive”.

As to `CC(=O)Nc1ccc(S(=O)(=O)Nc2cc(C)cn(Cc3ccc(C)cc3)c2=O)cc1`, the Potency result is “inactive”.

As to `CC1CCN(C(=O)/C(=C\c2ccccc2)NC(=O)c2ccccc2)CC1`, the Potency result is “inactive”.

On to `O=C(CN1CCN(C(=O)C2CCCO2)CC1)Nc1c(Cl)cccc1Cl` (configuration not stated), for which the Potency result was “inactive”.

In the case of `CC(=O)OC(C(=O)NC1CCCCC1)c1ccccc1` (configuration not stated), the Potency result was “inactive”.

In the case of `COc1ccc(Cl)cc1NC(=O)CN1CCN(C(=O)N2CCOCC2)CC1`, the Potency result is “inactive”.

Consider `CN(Cc1ccccc1)C(=O)COC(=O)/C=C/c1ccc2c(c1)OCO2`, for which the Potency entry is “inactive”.

Take `COc1cccc(NC(=O)CN(C)C(=O)Cc2ccc(Cl)cc2Cl)c1`: the Potency entry is “inactive”.

For `O=C(Nc1cc(C(F)(F)F)ccc1Cl)C(=O)N1CCCCC1`, the Potency result was “inactive”.

In the case of `O=C(Cn1cnc2ccccc2c1=O)NNC(=O)c1ccccc1F`, the Potency result is “inactive”.

Turning to `CC(=O)c1cc2c(cc1NC(=O)Cn1nc(-c3ccc(F)cc3)ccc1=O)OCO2`, the Potency is 10 µM (active).

Regarding `O=C(c1ccccc1F)N1CCC(c2nc3c(nnn3Cc3cccc(F)c3)c(=O)[nH]2)CC1`, the Potency entry was “inactive”.

As for `Cc1cc(NC(=O)CSc2nnc(-c3ccco3)n2N)no1`, the Potency result is “inactive”.

Take `COc1cc(NC(=O)CSc2ccc(-c3cccnc3)nn2)cc(OC)c1`: the Potency entry was “inactive”.

`O=C(NCc1ccncc1)C(=O)NCC1OCCN1S(=O)(=O)c1ccc(Br)cc1` (configuration not stated): the Potency entry was “inactive”.

Regarding `CC(C)c1ccc(Cn2c(COc3ccccc3)nc3ccccc32)cc1`, the Potency entry was “inactive”.

As to `CCn1nnc2cc(C(=O)Nc3ccc(C(=O)OC(C)C)cc3)ccc21`, the Potency result was “inactive”.

On to `CC1(C)C(C=C(Cl)Cl)C1C(=O)N(Cc1ccc(Cl)cc1)C1CCS(=O)(=O)C1` (configuration not stated), for which the Potency was 12.6 µM (active).

Turning to `CCc1cccc(C)c1NC(=S)N(CCCN1CCN(C)CC1)Cc1cccs1`, the Potency was 10 µM (active).

As for `CCOc1ccc(C2c3[nH]c4ccccc4c3CCN2Cc2cccn2-c2ncccn2)cc1` (configuration not stated), the Potency is 3.16 µM (active).

In the case of `COCCC(=O)N1CCC(Oc2ccc(C(=O)NCc3ccon3)cc2)CC1`, the Potency entry is “inactive”.

Turning to `O=C(COc1ccc([N+](=O)[O-])cc1Cl)Nc1ccc2[nH]c(=O)[nH]c2c1`, the Potency entry was “inactive”.

Consider `CCc1c(Nc2ccccc2Cl)nc(N)[nH]c1=O`, for which the Potency entry is “inactive”.

In the case of `NS(=O)(=O)c1ccc(NC(=O)COC(=O)c2c3c(nc4ccccc24)/C(=C\c2ccc4c(c2)OCO4)CCC3)cc1`, the Potency was 11.6 µM (active).

As for `O=C(Nc1ccc(Cl)cn1)[C@H]1CCCN1S(=O)(=O)c1ccccc1`, the Potency result is “inactive”.

As for `CS(=O)(=O)Nc1ccc(C2=NN(S(C)(=O)=O)C(c3cccs3)C2)cc1` (configuration not stated), the Potency entry was “inactive”.

Take `CC(=O)OC[C@H]1O[C@H](CCO/N=C(\C)CCN2CCCCc3nc(C)c(C)cc32)C=C[C@@H]1OC(C)=O`: the Potency entry was “inactive”.

As to `O=C(NC1(C(F)(F)F)N=C(c2ccccc2)N(C2CCCCC2)C1=O)c1ccccc1F` (configuration not stated), the Potency result was “inactive”.

In the case of `COc1ccccc1NC(=O)CCC(=O)N1CC(C)Oc2ccc(C)cc21` (configuration not stated), the Potency entry was “inactive”.

Take `Cc1ccc(C(=O)O)c(NC=O)c1OCc1ccccc1`: the Potency result is “inactive”.

Regarding `CC(C)CC1C(=O)N(Cc2cn(Cc3ccco3)nn2)CCS(=O)(=O)N1Cc1ccc(-c2ccc(Cl)c(Cl)c2)cc1` (configuration not stated), the Potency was 25 µM (active).

For the compound `CCc1ccc(N(C(=O)c2csnn2)C(C(=O)NC2CCCCC2)c2ccncc2)cc1` (configuration not stated), the Potency result is “inactive”.

For the compound `O=C(CCl)NNc1nc(-c2ccccc2)c2cc(Cl)ccc2n1`, the Potency was 6.31 µM (active).

For the compound `Cc1ccccc1NC(=S)N(CCCN1CCOCC1)Cc1cccs1`, the Potency entry is “inactive”.

In the case of `COc1ccc(Br)cc1CN(C)C(=O)C1CC(=O)N(C2CCCC2)C1` (configuration not stated), the Potency result is “inactive”.

Take `O=C(CCC1CCCN(C(=O)c2ccc(F)c(F)c2)C1)N1CCN(c2ccccn2)CC1` (configuration not stated): the Potency result was “inactive”.

On to `CCOC(=O)C(CO)NC(=O)C1(NC(C)=O)CCCC1` (configuration not stated) (Ac-[Ac5c]-[ξS]-OEt), for which the Potency entry was “inactive”.

In the case of `CN(Cc1ccc(F)cc1)C(=O)CN1C(=O)c2ccccc2S1(=O)=O`, the Potency entry was “inactive”.

For the compound `CC1=NN(C(=O)CCc2ccccc2O)C(O)(C(F)(F)F)C1` (configuration not stated), the Potency entry is “inactive”.

As to `N[C@@H](Cc1ccccc1)C(=O)N1CCC(C(=O)NCC(=O)Nc2ccc(F)cc2)CC1`, the Potency entry is “inactive”.
